In PubChem BioAssay (NCI):
About 83,000 compounds went through this panel and 20% of them were active in at least one assay; those are over-represented in the sample as a whole.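 Results are percent growth after 48 hours of single-concentration exposure. 100 means growth as in untreated cells, lower positive values show inhibition; negative values down to -100 show cell death.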 Values without a mark were called inactive. Calls of active or inactive are those of the source. The calls were made as follows: active = growth percent below 10; inactive = the rest.

What was measured:
Assay in all cases: NCI-60 one-dose screen, 48 h (100 = growth as untreated, 0 = no growth, -100 = all killed)
Conditions in all cases: 10 µM unless noted
SR leukemia = test system: SR leukemia
RPMI-8226 leukemia = test system: RPMI-8226 leukemia
OVCAR-8 ovarian = test system: OVCAR-8 ovarian
OVCAR-5 ovarian = test system: OVCAR-5 ovarian
OVCAR-4 ovarian = test system: OVCAR-4 ovarian
SK-OV-3 ovarian = test system: SK-OV-3 ovarian
IGROV1 ovarian = test system: IGROV1 ovarian
OVCAR-3 ovarian = test system: OVCAR-3 ovarian
HS 578T breast = test system: HS 578T breast
NCI/ADR-RES ovarian = test system: NCI/ADR-RES ovarian
T-47D breast = test system: T-47D breast
BT-549 breast = test system: BT-549 breast
MDA-MB-435 melanoma = test system: MDA-MB-435 melanoma
SW-620 colon = test system: SW-620 colon
MCF7 breast = test system: MCF7 breast
HCT-116 colon = test system: HCT-116 colon
HCC-2998 colon = test system: HCC-2998 colon
KM12 colon = test system: KM12 colon

SMILES | growth (SR leukemia) | growth (RPMI-8226 leukemia) | growth (OVCAR-8 ovarian) | growth (OVCAR-5 ovarian) | growth (OVCAR-4 ovarian) | growth (SK-OV-3 ovarian) | growth (IGROV1 ovarian) | growth (OVCAR-3 ovarian) | growth (HS 578T breast) | growth (NCI/ADR-RES ovarian) | growth (T-47D breast) | growth (BT-549 breast) | growth (MDA-MB-435 melanoma) | growth (SW-620 colon) | growth (MCF7 breast) | growth (HCT-116 colon) | growth (HCC-2998 colon) | growth (KM12 colon)
COc1cc(OCc2cccc(-c3ccc4c(c3)OCCO4)c2C)cc(OC)c1C=O | 37.3% | 29.6% | 70.4% | 68.7% | 35.9% | 93.2% | 68.1% | 60.5% | 75.9% | 70.4% | 10.1% | 56.6% | 52.9% | 70.2% | 22.6% | 44.1% | 70.3% | 78.9%
O=C(CN1C(=O)c2ccccc2S1(=O)=O)Nc1nc(-c2cc3ccccc3oc2=O)cs1 | 109% | 108% | 101% | 106% | 110% | 106% | 99.1% | 113% | 96.6% | 103% | 98.7% | 105% | 104% | 103% | 96.6% | 104% | 102% | 101%
CSc1nc(N)c2c(n1)NC(c1ccccc1)C1CCc3ccccc3C1=N2 (stereo not given) | 8.22% (active) | 36.6% | 42.1% | 121% | 41.6% | 85.8% | 40.4% | 43.9% | 62% | 35.8% | 33.5% | 73.9% | 55.9% | 67.7% | 57.1% | 32.3% | 88.8% | 48.3%
CC(C)(C)c1ccc(C(=O)Nc2sc3c(c2C#N)CCC(=O)C3)cc1 | 4.39% (active) | -8.65% (active) | 16.6% | 21% | -73.8% (active) | 57.4% | 25.8% | -29.6% (active) | 30.5% | 9.31% (active) | -31.8% (active) | -11.7% (active) | 6.81% (active) | -51% (active) | 8.36% (active) | 2.24% (active) | 48.1% | 12%
C=C(CNCCO)[C@@H]1CC[C@]2(CO)CC[C@]3(C)[C@H](CC[C@@H]4[C@@]5(C)CCC(NCCO)C(C)(C)[C@@H]5CC[C@]43C)[C@@H]12 (stereo not given in full) | -22.9% (active) | 36.8% | 75.8% | 90.6% | 77.1% | 94.6% | 80.4% | 80% | 78.2% | 95% | 84.4% | 78.9% | 70.2% | 73.8% | 47.4% | 44.3% | 71.7% | 63.4%
